Records with an inconclusive call do not appear. Active and inactive are the calls of the source. The calls were made as follows: active = hit-call score of the fitted dose curve at least 0.9, where 1 is the maximum; inconclusive = response in the unintended direction; inactive = score below 0.9.
assay: ACEA_ER_80hr: ACEA Biosciences xCELLigence Real-Time Cell Analysis on Estrogen Receptor Agonism for Proliferation (AID 2282667); settings: T47D proliferation, impedance (xCELLigence), 80 h
Procedure: ACEA_ER is a cell-based, single-readout assay that uses T47D, a human breast cell line, with measurements taken at 80 hours after chemical dosing in a 96-well plate, although TO2 (mc0.srcf) used a 384-well plate. Differences in plate size can be ignored given data normalization.ACEA_ER_80hr is one of two assay component(s) measured or calculated from the ACEA_ER assay. It is designed to make measurements of real-time cell-growth kinetics, a form of growth reporter, as detected with electrical impedance signals by Real-Time Cell Electrode Sensor (RT-CES) technology.Data from the assay component ACEA_ER_80hr was analyzed into 1 assay endpoint. This assay endpoint, ACEA_ER_80hr_Positive, was analyzed in the positive analysis fitting direction relative to DMSO as the negative control and baseline of activity. Using a type of growth reporter, measures of the cells for gain-of-signal activity can be used to understand the signaling at the pathway-level as they relate to the gene ESR1. Furthermore, this assay endpoint can be referred to as a primary readout, because this assay has produced multiple assay endpoints where this one serves a signaling function. To generalize the intended target to other relatable targets, this assay endpoint is annotated to the nuclear receptor intended target family, where the subfamily is steroidal.
The xCELLigence system Multi-E-Plate stations were used to measure the time-dependent response to chemicals. Each compound was tested in an eight-point, 1:4 serial dilution series starting at a maximum final concentration of 100 uM. A maximum starting concentration of 0.5% DMSO was present in the 100 uM chemical samples and was diluted along with the test article dilution series. The screen was performed in biological duplicate using two separate, 96-well, E-Plates 96 for each dilution series (n = 2). Positive controls (MG132 and E2) and a negative control (assay media) were tested in quadruplicate on each testing plate. […] Reference compounds were tested with 8 concentrations with 1:5 serial dilutions. All screening was carried out by ACEA Biosciences, Inc. (San Diego, CA). T-47D cells purchased from ATCC were maintained in RPMI1640 media supplemented with 10% characterized fetal bovine serum (FBS). […] Cells were then detached and seeded in E-Plates 96 in assay medium. After overnight monitoring of growth once every hour, compounds were added to […] cells and remained in the medium until the end of the experiment. Cellular responses were then recorded once every 5 min for the first 5 h, and once every hour for an additional 100 h.

| Structure (SMILES) | outcome | AC50 |
| --- | --- | --- |
| CCOCOCC | inactive | – |
| CC(C)OC(=O)COc1ccc(Cl)cc1Cl | inactive | – |
| CNS(=O)(=O)C(F)(F)C(F)(F)C(F)(F)C(F)(F)C(F)(F)C(F)(F)C(F)(F)C(F)(F)F | inactive | – |
| O=C(O)C(F)(F)C(F)(F)C(F)(F)C(F)(F)C(F)(F)C(F)(F)C(F)F | inactive | – |
| OCCCCC(F)(F)C(F)(F)C(F)(F)C(F)(F)F | inactive | – |
| OCCCC(F)(F)C(F)(F)C(F)(F)C(F)(F)C(F)(F)C(F)(F)C(F)(F)C(F)(F)F | – | 21 µM (active) |
| Cc1ccc2c(c1)OCC(=O)CO2 | inactive | – |
| CCCCOC(=O)[C@H](C)O | inactive | – |
| O=C1OC(=O)c2ccc3c4c(ccc1c24)C(=O)OC3=O | – | 0.0537 µM (active) |
| CC(C)OC=O | inactive | – |
| CCC(C)CO (stereo not given) | inactive | – |
| NC(=O)C(F)(F)C(F)(F)C(F)(F)F | inactive | – |
| CCCCOC(=O)C(C)O (stereo not given) | inactive | – |
| NC(O)(C(F)(F)F)C(F)(F)F | inactive | – |
| FC(F)(F)C(F)(F)C(F)(F)CC1CO1 (stereo not given) | inactive | – |
| OCCCCl | inactive | – |
| CO[Si](CCCOCC1CO1)(OC)OC (stereo not given) | inactive | – |
| CCc1cc(Cc2cc(CC)c(N)c(CC)c2)cc(CC)c1N | inactive | – |
| CC(C)(C)c1cc(Cc2cc(C(C)(C)C)c(O)c(C(C)(C)C)c2)cc(C(C)(C)C)c1O | inactive | – |
| CCn1c2ccccc2c2ccccc21 | inactive | – |

| Structure (SMILES) | outcome | AC50 |
| --- | --- | --- |
| O=C1c2ccccc2C(=O)c2c(Cl)cccc21 | inactive | – |
| CCCCC(CC)COC(=O)c1ccc(N(C)C)cc1 (stereo not given) | inactive | – |
| CN1CN(C)CN(C)C1 | inactive | – |
| C#CC(O)CCC (stereo not given) | inactive | – |
| CCCCCC/C=C/CCCCCCCC(=O)O | inactive | – |
| CCc1ccc(C)nc1 | inactive | – |
| O=C(O)CCC(F)(F)C(F)(F)C(F)(F)C(F)(F)C(F)(F)C(F)(F)C(F)(F)F | inactive | – |
| OCCCc1cccnc1 | inactive | – |
| O=C(Cl)C(F)(F)C(F)(F)C(F)(F)C(F)(F)C(F)(F)C(F)(F)F | inactive | – |
| OC(O)C(F)(F)C(F)(F)F | inactive | – |
| CN(C)C(C)(C)CO | – | 50 µM (active) |
| Cc1cc(C)c(O)c(C(C)(C)C)c1 | inactive | – |
| O=C1C=CC(=O)N1c1ccc(Cc2ccc(N3C(=O)C=CC3=O)cc2)cc1 | inactive | – |
| NC(=O)C(F)(F)C(F)(F)C(F)(F)C(F)F | inactive | – |
| Cc1cccc(C)n1 | inactive | – |
| C[C@]12CC[C@H]3C(=CCc4cc(O)ccc43)[C@@H]1CCC2=O | – | 0.00143 µM (active) |
| CCC/C=C/CO | inactive | – |
| OCC(O)CC(F)(F)C(F)(F)C(F)(F)C(F)(F)F (stereo not given) | inactive | – |
| Cc1cc(=O)[nH]c(C(C)C)n1 | inactive | – |
| FC(F)(F)C(F)(F)C(F)(F)C(F)(F)C(F)(F)C(F)(F)C(F)(F)CCI | inactive | – |

— PubChem BioAssay (EPA / NIEHS)
